Our source for the Potency values is PubChem BioAssay (NCATS).

Test [1] deals with Glutathione peroxidase 1 (Homo sapiens) (UniProt P07203). Description: Primary qHTS Assay for Inhibitors of Recombinant Selenoprotein Glutathione Peroxidase 1 (GPX1) (AID 1845191). Also: nearly all actives have a fitted effect of over 65% in size. Also: potency is read from the fitted curve at half-maximal effect. In a few lines:
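10 nM GPX1 + cpd, 30 min RT; start w/ 1 mM GSH, 0.5 mM cumene hydroperoxide, 0.5 mM NADPH, 100 nM GR, 0.01% BSA; buffer 50 mM Tris-HCl pH 7.5, 2 mM EDTA, 150 mM NaCl; Fl 340/450, 0 & 15 min.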
On the technique in general: Quantitative high-throughput screening tests each substance at several concentrations.

Test [2] deals with Phospholipid hydroperoxide glutathione peroxidase GPX4 (Homo sapiens) (UniProt P36969). Description: Primary qHTS Assay for Inhibitors of Recombinant Selenoprotein Glutathione Peroxidase 4 (GPX4) (AID 1845192). Also: nearly all actives have a fitted effect of over 65% in size. An outline of the steps: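 NADPH consumption, followed by fluorescence at 340/450 nm between 0 and 15 min, reports GPX4 activity via coupled glutathione reductase (100 nM). Enzyme 200 nM was pre-exposed to compound 30 min; 0.5 mM cumene hydroperoxide and 1 mM GSH served as substrates.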

Test [3] deals with Nanoluciferase (engineered Oplophorus gracilirostris luciferase). Description: Primary Nanoluciferase (NLuc) qHTS assay for identification of artifact compounds. (AID 1845222). Also: potency is read from the fitted curve at half-maximal effect. An outline of the steps:
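Luminescence from secreted NLuc (filtered, 1:55-diluted S16 cell medium) read 5 min after Nano-Glo substrate; compounds preincubated 15 min, RT. Hill fits of inhibition normalized to DMSO and no-enzyme.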

The nature of test [4]: Primary redox qHTS assay for identification of artifact compounds. (AID 1845223). An outline of the steps:
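Amplex Red (25 uM) and HRP (250 mU/mL) in HBSS, with compounds for 15 min, then 250 uM DTT for 30 min, room temperature, dark. Fluorescence 525/598 nm read; normalized to DMSO and 10 uM DA3003; Hill fit.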

A short description of test [5]: Primary fluorescence-based thiol-reactive (MSTI) qHTS assay for identification of artifact compounds. (AID 1845221). Also: nearly all actives have a fitted effect of over 65% in size. Also: potency is read from the fitted curve at half-maximal effect. In a few lines:
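One-hour, room-temperature, dark incubation of compound with 4 uM MSTI in PBS (pH 7.4, 2% DMSO) precedes a fluorescence read at 525 nm excitation, 598 nm emission; Hill-equation fitting yields concentration-response values.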

Test [6] deals with Luciferin 4-monooxygenase (Photinus pyralis) (UniProt P08659). Put plainly: Primary firefly luciferase (FLuc) qHTS assay for identification of artifact compounds. (AID 1845220). Also: nearly all actives have a fitted effect of over 60% in size. Also: potency is read from the fitted curve at half-maximal effect. An outline of the steps: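 Compounds sat 15 min at room temperature with 10 uM luciferin and 10 uM ATP (pH 7.6 Tris acetate). Firefly luciferase (10 nM final) was then added, and luminescence was read 5 min later. Data normalized to no-enzyme and DMSO controls were Hill-fitted.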

Unmarked numbers belong to inactive results. Records with an inconclusive call do not appear. Activity calls are given as the source filed them. Calls follow the shape of the dose curve; as a rule, active = well fitted curve in the direction sought with a large enough effect; inconclusive = small, poorly fitted or top-dose-only effect, or another doubt; inactive = no such curve, though single readings can be large; an effect the other way counts as inactive or inconclusive.

Sequence of Phospholipid hydroperoxide glutathione peroxidase GPX4 (Homo sapiens) (P36969 whole entry, looked up): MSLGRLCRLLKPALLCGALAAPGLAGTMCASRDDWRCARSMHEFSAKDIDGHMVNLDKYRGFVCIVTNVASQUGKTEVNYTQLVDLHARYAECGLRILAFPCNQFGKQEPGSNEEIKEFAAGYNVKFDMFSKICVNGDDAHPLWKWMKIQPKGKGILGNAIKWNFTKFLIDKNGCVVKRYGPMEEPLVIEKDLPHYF
Sequence of Glutathione peroxidase 1 (Homo sapiens) (P07203 whole entry, looked up): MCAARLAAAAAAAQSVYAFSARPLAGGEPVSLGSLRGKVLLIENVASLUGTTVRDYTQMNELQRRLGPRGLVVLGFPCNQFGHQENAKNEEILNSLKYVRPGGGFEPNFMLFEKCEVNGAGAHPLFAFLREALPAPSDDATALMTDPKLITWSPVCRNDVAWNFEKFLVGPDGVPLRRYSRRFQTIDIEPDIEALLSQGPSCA

Turning to `CC(=O)c1ccc2c(c1)C(O)C(C(C)(C)O)O2` (stereo not given), the Potency result in test [1], in test [2], in test [3] and in test [4] was “inactive” each time.

As to `CC(C)(O)c1ccc2c(c1)C(O)C[C@H]1[C@](C)(C(=O)O)CCC[C@]21C` (stereo not given in full), the Potency result in test [1], in test [2], in test [3] and in test [4] was “inactive” in each case.

Consider `C[C@@H]1CN(Cc2ncccn2)C[C@H]1c1nc2c(cnn2C2CCOCC2)c(=O)[nH]1`, for which the Potency entry in test [1], in test [2], in test [5], in test [3] and in test [4] was “inactive” throughout.

As to `CCN(CC)c1ccc2c(O)c(C=Nc3ccc(CC(=O)O)c(-c4c5c(nc6ccccc46)CCC(C(=O)NN)C5)c3)c(=O)oc2c1` (stereo not given), the Potency entry in test [1], in test [2], in test [3] and in test [4] was “inactive” each time.

Take `CON(C)C(=O)[C@H](O)[C@H](Cc1ccccc1)NC(=O)c1cc2cc(Cl)ccc2[nH]1`: the Potency result in test [1], in test [2], in test [5], in test [3] and in test [4] was “inactive” throughout.

Regarding `Cc1cc(O)cc(O[C@@H]2O[C@H](CO)[C@@H](O)[C@H](O)[C@H]2O)c1`, the Potency entry in test [1], in test [2], in test [3] and in test [4] was “inactive” in each case.

For the compound `Cc1ccccc1NC(=O)Nc1ccc(CC(=O)N(C)[C@@H](CC(C)C)C(=O)NCC[C@H](NC(=O)[C@@H]2CCCN2S(=O)(=O)c2cc(Cl)cc(Cl)c2)C(=O)O)cc1`, the Potency result in test [1], in test [2], in test [5], in test [3] and in test [4] was “inactive” each time.

With `CCN1CCN(Cc2ccc(NC(=O)c3ccc(C)c(/C=C/c4cnc5[nH]ccc5c4OC)c3)cc2C(F)(F)F)CC1`, the Potency result in test [1], in test [2], in test [5], in test [3] and in test [4] was “inactive” each time.

As for `COc1cc2c(cc1OC)N1C(=O)C[C@]34C=CCN5CC[C@@H]2[C@@H](CC3)[C@]514`, the Potency entry in test [1], in test [2], in test [5], in test [3] and in test [4] was “inactive” throughout.

In the case of `CC(=O)/C=C/[C@H]1[C@](C)(O)[C@@H](O)[C@H](OC(C)=O)C2C(C)(C)CCC[C@@]21C` (stereo not given in full), the Potency result in test [1], in test [2], in test [5], in test [3] and in test [4] was “inactive” in each case.

Take `COC(=O)CCc1cc2ccoc2c(OC)c1O[C@@H]1O[C@H](CO)[C@@H](O)[C@H](O)[C@H]1O`: the Potency result in test [1], in test [2], in test [5], in test [3] and in test [4] was “inactive” throughout.

Take `C#CCN(Cc1cc2c(=O)[nH]c(C)nc2cc1Br)c1ccc(C(=O)NCc2cccnc2)cc1`: the Potency result in test [1], in test [2], in test [5], in test [3] and in test [4] was “inactive” throughout.

On to `CCCCC1CCN(CCCC(=O)c2ccccc2C)CC1`, for which the Potency result in test [1], in test [2], in test [5], in test [3] and in test [4] was “inactive” in each case.

As to `C=C1C(OC(C)=O)CCC2(C)CC3(OC)OC(=O)C(C)=C3CC12` (stereo not given), the Potency result in test [1], in test [2], in test [3] and in test [4] was “inactive” each time.

Regarding `CC(=O)NC1C(OC(C)(C)C2CCC3(C)C=C(C4CCC5C4(C)CC(O)C4OC(C(C)(C)O)CCC45C)CCC3O2)OC(CO)C(O)C1O` (stereo not given), the Potency result in test [1], in test [2] and in test [3] was “inactive” throughout.

With `CC1(CCOC2OC(CO)C(O)C(O)C2O)CCC23OC2(C1)C(O)CC1C(C)(C(=O)O)CCCC13C` (stereo not given), the Potency entry in test [1], in test [2], in test [5], in test [3] and in test [4] was “inactive” in each case.

As for `c1ccc(-c2ncc(CN3CCN(c4ncccn4)CC3)[nH]2)cc1`, the Potency result in test [1], in test [2], in test [5], in test [3] and in test [4] was “inactive” throughout.

For the compound `COc1c/c(=C2\C=c3ccccc3=N2)[nH]/c1=C\c1[nH]c(C)cc1C`, the Potency entry in test [2] is “inactive”. Moreover, the Potency is 3.38 µM (active) in test [6], 1.19 µM (active) in test [5] and 10.7 µM (active) in test [3].

Consider `CCC(C)/C=C(C)/C=C/c1cc2c(cn1)C(=O)C(C)(OC(C)=O)C(O)=C2Cl` (stereo not given), for which the Potency entry in test [1] and in test [3] was “inactive” each time. Also, the Potency in test [5] was 0.736 µM (active).

On to `C#CC[C@H](c1nc2cc(Cl)ccc2c(=O)n1Nc1ccccc1)N(CCCN)C(=O)c1cccc(Cl)c1F`, for which the Potency result in test [1], in test [5], in test [3] and in test [4] was “inactive” in each case.

In the case of `CNC(=O)c1ccccc1Nc1nc(Nc2ccc3c(c2OC)CCC[C@@H](N2CCN(CCO)CC2)C3)ncc1Cl`, the Potency result in test [2], in test [6], in test [5] and in test [3] was “inactive” in each case.

Consider `Cc1cc(N(C)C)ccc1-c1nc2ccc(-c3nc4ccc(N5CCN(C)CC5)cc4[nH]3)cc2[nH]1`, for which the Potency entry in test [1] and in test [3] was “inactive” each time. In addition, in test [5], the Potency was 2.38 µM (active).

Consider `Nc1nc(-n2cc(C(=O)O)c(=O)c3cc(F)c(N4CC(O)C4)c(Cl)c32)c(F)cc1F`, for which the Potency entry in test [2] and in test [6] was “inactive” throughout.

For `C/C=C/C=C/C(O)=C1\C(=O)[C@]2(C)C3C(C(=O)CC/C=C/C)=C(O)C4(C)C1[C@]1(C)O[C@@]4(O)[C@@]3(C)O[C@@]12O`, the Potency entry in test [2], in test [6] and in test [3] was “inactive” each time. In addition, the Potency in test [5] was 4.62 µM (active).

Turning to `Cc1ccc(-c2ccc3ncc4c(c3n2)n(C2CCN(C(=O)[C@H](C)O)CC2)c(=O)n4C)cn1`, in test [1], the Potency is 22.7 µM (active). Also, the Potency entry in test [6], in test [5], in test [3] and in test [4] was “inactive” throughout.

Take `CC(=O)OC[C@H]1O[C@H](O[C@]2(CO)O[C@H](CO)[C@@H](OC(=O)/C=C/c3ccccc3)[C@@H]2O)[C@H](O)[C@@H](O)[C@@H]1O`: the Potency entry in test [2], in test [6] and in test [3] was “inactive” each time. In test [5], the Potency is 4.62 µM (active).

With `COc1cccc(Nc2ncnn3ccc(CN4CC[C@@H](N)[C@H](O)C4)c23)c1`, the Potency result in test [2], in test [6], in test [5] and in test [3] was “inactive” throughout.
